The supplement of paper PMC11417369
± gives the standard deviation of the averaged measurements. In all, about 25,000 sequences were measured (“ln(normalized median fluorescence intensity)”: median about 7.9, highest 2% from about 11 on). The full list was thinned out, with the highest values kept by preference.

Test system: PfAP2-I AP2 domain 3 (GST-tagged)
Experiment: gcPBM binding intensity (ln(normalized median fluorescence intensity)); higher = stronger DNA binding
Summary of the method: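 In this array assay, P. falciparum DNA-binding domains with a GST tag, expressed in E. coli, were applied for 1 h to primer-extended double-stranded 36-bp intergenic genomic probes and negative controls on an Agilent 4 × 180k array. Bound protein was visualised with Alexa488 anti-GST antibody at 488 nm. Binding intensity is the highest Masliner-normalised natural-log median intensity across replicate spots of either probe orientation.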

| Sequence | gcPBM binding intensity (ln) |
| --- | --- |
| AAAATAGCTGTATAGAGTACATATAAATAATGTTGT [XGTACX_site5692] | 7.57 ± 0.58 |
| TTTTTTTTTTTTTCAAGTACATATATATATATATAA [XGTACX_site2098] | 7.99 ± 0.45 |
| TTTTAAGGTGTGAAGGTGCAAAAAGGTAAATAGGAA | 11.2 ± 0.56 |
| GTGCATAAATCATACACACACACATATATATATATA [CACACA_site2423] | 10.4 ± 0.67 |
| AATACATATTCAAAGGTGCAAAATAAAAATATACAT [GTGCAC_site9743] | 11.2 ± 0.44 |
| ATTTATAATATTCAAGTGCATATATATTTTTTACTT | 9.57 ± 0.14 |
| GATGTTTCTATTTTAGTGCATTTTAAATAAATAAAT | 10.4 ± 0.12 |
| AAATATTATAGCACCACACACTTATTTTATATATAT [CACACA_site5281] | 10.8 ± 0.86 |
| GTTATTGAAAAAATAGTGCAATATAACAAAGTAAAA | 11.4 ± 0.52 |
| ACCTTATAAAAAAAAAGTACATATATAAATAATAAA [XGTACX_site4338] | 8.29 ± 0.13 |
| AATTATACGAAATAAAACTTAATAGACAAAAAATTA [CACACA_negctrl_site1384] | 7.54 ± 0.63 |
| ATAATATTTTATATAGTGCATTTGCTCATTATATAT [GTGCAC_site9528] | 9.85 ± 0.45 |
| ATATGCATAAAAAGAGGTACACATAAAATATATATA [XGTACX_site5864] | 8.19 ± 0.64 |
| ATAAATAAGATACGTACACACATATACAAAATATAC [CACACA_site3661] | 8.14 ± 0.26 |
| TATATATTATATATATGTACATATTGTTGTGTATAT [XGTACX_site767] | 7.92 ± 0.43 |
| AAAAACTTATATGATACACACGATAAACAAAATAAA [CACACA_site1039] | 7.91 ± 0.42 |
| TACGTCTTTTTTTTGGTGCATAATTTTTTTGTACAA | 11.2 ± 0.44 |
| AAATAAAAAAGTAGTACACACTTCACGATATTTTTT [CACACA_site6015] | 7.89 ± 0.43 |
| CATATGCATACTATACGTACATATGTATATAATATA [XGTACX_site7738] | 8.03 ± 0.42 |
| TTATTATTATATGAATGTACTTAAAAATACATTTTG [XGTACX_site2959] | 7.43 ± 0.49 |
| GTACACCTATAATATACACACAACAAATATGCACAT [CACACA_site6603] | 9.64 ± 0.39 |
| GTTAAAATTTGTCAATGTACAGAAATAATAAAAAAA [XGTACX_site1879] | 7.97 ± 0.62 |
| TTCCTTTGTTGTCGTTGTACTTATATGGTTATAATT [XGTACX_site3082] | 8.29 ± 0.64 |

| Sequence | gcPBM binding intensity (ln) |
| --- | --- |
| ATGGCATAAATATATGCACACACAAAAAAAAAAAAA [CACACA_site7902] | 8.98 ± 0.11 |
| ATATTTTGTTTTATAGTGCACATGGGCATATATTAA [GTGCAC_site9435] | 11 ± 0.32 |
| TTATAATTTTTGAGCACACACAAGCATATATATATA [CACACA_site1798] | 9.475 ± 0.049 |
| GAGTGAAATATGCAAACACACACGAGAAAAATGTAT [CACACA_site3196] | 8.09 ± 0.85 |
| TATTTTTTTTTTATATGTACATAATTTCAAATAAAT [XGTACX_site7747] | 7.97 ± 0.41 |
| AATATTGTATATAATAAACACACAATATTAAAAATA [CACACA_site8262] | 7.57 ± 0.39 |
| AATATTATATATATGGGTACTAATTCCTTTAATTTC [XGTACX_site102] | 7.45 ± 0.53 |
| TGGTTATTTATCTTTATTATAAATATTTACAAATAA [CACACA_negctrl_site1773] | 7.61 ± 0.38 |
| AATAATAATAAAAATAAACACACATATATATGTATA [CACACA_site8928] | 7.57 ± 0.28 |
| GTGCATAAATCATACACACACACATATATAAATATA [CACACA_site7188] | 10.5 ± 0.65 |
| AAAAAAAAAGAAAAATGTACATACATAAATATATAT [XGTACX_site5664] | 7.77 ± 0.68 |
| AATAATAATATATGTAGTACACATTTCCATTATGTT [XGTACX_site3708] | 7.75 ± 0.27 |
| AACTATTTTATTATATGTACTTACGAATTTATAAAA [XGTACX_site5262] | 7.87 ± 0.35 |
| AAATATTACATTTGTTAAATAATATGTTATACATAA [XGTACX_negctrl_site484] | 7.32 ± 0.54 |
| TTTTTTCTTTTCAAGGTGCTTTATAAGAAAAAGGGA [GTGCAC_site9858] | 11.1 ± 0.89 |
| ATTTGATAGACACATGCACACATGCAATACTTTATT [CACACA_site5633] | 8.81 ± 0.77 |
| ATTAAAAGTTTATACAAATAAAAAACAAAACAAAAA [CACACA_negctrl_site1030] | 7.7 ± 0.55 |
| ATAAATTATATTCAAGTGCATGTAACTTATTATTAT | 8.29 ± 0.32 |
| TAGTTCTTTTAATTTAGTATTATACAATATTGGAAA [CACACA_negctrl_site521] | 7.49 ± 0.47 |
| ATAATATATGTATGTATGCACTTTTATTATTTTTTT | 8.96 ± 0.15 |
| TGTAATATATGTATTGCACACCTATAACCATTATTT [CACACA_site8422] | 9.89 ± 0.3 |
| CCATATCTTTTTTGCACACACTACAATAAAACAAAA [CACACA_site4995] | 9.95 ± 0.2 |
| TTTCTGTGTTTTGGTTGTACACACGCTACATTATAT [XGTACX_site5669] | 8.53 ± 0.67 |

| Sequence | gcPBM binding intensity (ln) |
| --- | --- |
| CATATAAGACAAAAGGTGCAATTTTAATGCTTTTAT [GTGCAC_site9432] | 9.99 ± 0.071 |
| TTTTGGCTTCTAATATTATACAAAATGGTAAGGAAA [TGCATGCA_negctrl_site169] | 7.94 ± 0.4 |
| ATAAAATACAAAGGGACACACATATGAGTCTACAAA [CACACA_site3092] | 7.54 ± 0.6 |
| CAGGTGCACTATATTACACACGCTTCTTTTTTTTTA [CACACA_site2069] | 11.7 ± 0.59 |
| AATATAAACACAAACACACACATATATATATATATA [CACACA_site4307] | 9.49 ± 0.45 |
| TCCTTTATTTTTAAAGTGCATATACATGTACATTAT [GTGCAC_site9445] | 9.675 ± 0.078 |
| TTTAAATTTTAATATGCACACAAAATGTTATATTAA [CACACA_site8015] | 9.06 ± 0.13 |
| TTTTTTTTTTTTTTTGCACACTTAAATTTGGTGGCT [CACACA_site5319] | 9.54 ± 0.16 |
| ATTACACATATAGTAGTGCAATAACTCCAAAAAAAA | 11.4 ± 0.6 |
| GTATTATTTTATGATGCATGTGTATTTCATATATGC [TGCATGCA_site660] | 7.74 ± 0.49 |
| TAATATACATATATATGTACATATATATATATATAT [XGTACX_site2684] | 9.09 ± 0.47 |
| ATATATATATATATAGTGCATAAAATAAGTTTCTAA | 10.8 ± 0.21 |
| TTTGAAATATTAAATGCATGTTAAAACATAAAAATG [TGCATGCA_site680] | 7.91 ± 0.73 |
| TTGTTATGTTTTATTTGTACGTAGGTTTCTATCAAA [XGTACX_site7636] | 8.12 ± 0.35 |
| TCGTGGTTTTAATAAGTGCGCAATTTAAATATTTTT | 9.31 ± 0.18 |
| AAAGGGATGTTCATTCTTTTTTTTTTTTTTGTATAT [CACACA_negctrl_site511] | 7.16 ± 0.6 |
| AATTATATAAGCCACGCATGTGTGCATAAAAATACA [TGCATGCA_site114] | 11.1 ± 0.34 |
| AAAAAATATAATAATTGTACACATGCACACACAAAT [XGTACX_site1563] | 8.25 ± 0.48 |
| CTTATTTTGTTATAAGTGCATTTTTTAAAATTTCTT | 9.05 ± 0.42 |
| ATGAAACACTCCATAGTGCAAAATATATATTATATT | 10.27 ± 0.057 |
| ACTCAAACCTTTAGAGTGCAAAAAAAAAAAAAAAAA [GTGCAC_site9952] | 10 ± 0.21 |
| CCATCTTTTTTACGATGTACAAGTATAAGGTATACG [XGTACX_site2697] | 7.76 ± 0.46 |
| TTCATAATAAAAAGGTGTACATATATATATATATAT [XGTACX_site2829] | 9.71 ± 0.2 |

| Sequence | gcPBM binding intensity (ln) |
| --- | --- |
| TTATATATTTTTACCATACACACATATAATAAATAT [CACACA_site3721] | 8.04 ± 0.63 |
| TATATTATATATATGTGTACATATAAATGTAACAAA [XGTACX_site5025] | 7.67 ± 0.34 |
| AAACAAAGGGAACATGTGCACTTACAAAAAAAAAGA | 9.78 ± 0.28 |
| AATATTATTATTATTACACACACAATTATATTTACC [CACACA_site8061] | 7.93 ± 0.38 |
| TATGTGTGCAAAAACTGTACACATTAAAGGTATATA [XGTACX_site7627] | 9.32 ± 0.28 |
| ATGTAGAAGTAATGCACACATATGTATTTATATATA [CACACA_site5391] | 10.9 ± 0.68 |
| TGTTTTATTTTTTTTGTGCACATACCTTTAGCATCA [GTGCAC_site9812] | 10.64 ± 0.064 |
| AAAGAAAATAACAAAATTTTGAAAACATCACATTCG [CACACA_negctrl_site89] | 7.63 ± 0.69 |
| TAGTGATATAATTATGTGCACTTAATACAGGTCGAT | 10.9 ± 0.3 |
| TATGTTTTTGAATGAGTGCATTAAAATAAAACATTT | 11.3 ± 0.61 |
| ATTTTTATTTTATATACACACAATAATAATATAATA [CACACA_site4015] | 7.83 ± 0.43 |
| TAATAATCAAGTTAACGTACAAAATCATCTATAGAA [XGTACX_site5921] | 8.03 ± 0.13 |
| AAAAAAATAAGGTGCACACAAAAAAAAAAAAAAAAA [CACACA_site812] | 10.9 ± 0.71 |
| TAAACATAAATATGCACACATATACATATATTCATA [CACACA_site2667] | 8.69 ± 0.099 |
| AACCCTTTTGATTTTTCTTTTTTTTTTTTTTTAAAT [CACACA_negctrl_site1667] | 7.5 ± 0.69 |
| TTTCATAACAAAAAAGTGCAAAATAGCACGAACATT [GTGCAC_site9703] | 10.66 ± 0.049 |
| ACATATTATTCAAGTGCACACTTTATATTTATGATT [CACACA_site3295] | 9.715 ± 0.035 |
| ATATATCTTTATATAGTGCATTAAATATGTTGTAAT [GTGCAC_site9953] | 11.5 ± 0.54 |
| CATATTCCCCCCCACACACACACACCCATACATACC [CACACA_site2303] | 11.2 ± 0.44 |
| CTTGAAAAAATAAAAACACACAATGTGTTTTTGAAT [CACACA_site3283] | 7.42 ± 0.68 |
| ATGGATTTTACCATAGCACACATATATGAATATTTT [CACACA_site8535] | 7.96 ± 0.54 |
| TTTTTCTATAAAAAATGTACATATTTTATGAAGGAA [XGTACX_site821] | 7.96 ± 0.5 |
| TATATTAACAAAATGGTGCAATAATTTCTATATTGT [GTGCAC_site9430] | 11.2 ± 0.54 |
